Source: PubChem BioAssay (several laboratories)
Rows were chosen to be rich in hits. Some 5.2% of all compounds tested hit in one or more screens of this group.
SMARCA2 activ: SMARCA2 function activation, primary screen | 370,000 compounds, 1% hits | activation, % at 9.1 µM | MG213 cells, MMTV-luciferase reporter, dexamethasone, overnight | AID 652017; in the data active means activation above about 7.8%;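 further: 0% = vehicle wells and 100% = reference activator wells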
NR3A LBD binder: modulators (binders) of human NR3A ligand-binding domain; 340,000 compounds, 2.5% hits; NR3A LBD differential scanning fluorimetry, Tm shift; 0% = protein alone, 100% = glycine-bound protein; Tm shift relative to glycine control, % at 25 µM;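 active means melting temperature shift of at least 10% of the positive control shift, at one fixed dose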
SKN-1 block: C. elegans SKN-1 inhibition; C. elegans VP596 Pgst-4::GFP/RFP ratio, acrylamide-induced, 24 h; inhibition, % at 21.8 µM; 360,000 compounds, 0.49% hits;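 active means interference check ratio from 0.5 to 1.5 plus GFP to RFP signal ratio inhibition reaching or exceeding a fixed threshold, cut at about 30% in these data, passing the limit was not always enough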
NadD block: NadD (S. aureus) enzyme inhibition; inhibition, % at 20 µM; 360,000 compounds, 0.78% hits; AID 602399; purified NadD enzyme, colorimetric absorbance read-out; in the data active means inhibition above about 26%
Vif imaging: blocks HIV Vif function; HEK293T cells, Vif self-association by quenched fluorescence, imaging, 24 h; inhibition, % at 7.49 µM; 340,000 compounds, 0.35% hits; AID 602346; in the data active means inhibition above about 50%, passing the limit was not always enough; inconclusive means no clear call, values can overlap the other calls; inactive means below about 31%
esBAF inh: SWI/SNF esBAF complex inhibition. mouse ES cells, Bmi1-luciferase knock-in reporter, 24 h; 100% = twice the neutral-well signal. reporter increase, % at 12.5 µM. 350,000 compounds, 2% hits. AID 602393; in the data active means activation above about 40%; inconclusive means no clear call, values can overlap the other calls;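 further: 0% = median of the plate's neutral control wells and 100% = double that signal; a rise in the Bmi1 reporter signal indicates esBAF inhibition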
SMARCA2 conf: confirmation of SMARCA2 (BRM) function activators | shares compounds with SMARCA2 activ | MG213 cells, MMTV-luciferase with dexamethasone, luminescence, overnight; MG213 cells expressing E1A, Rb sequestered; DMSO wells 0%, reference activator 100% | activation, % at 9.1 µM | 3,500 compounds, 30% hits | AID 652260;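 active means activation above its plate's cutoff, the mean activation of tested wells plus 3 SD, cut at about 7.9% in these data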
GAL4-VP16 Luc: GAL4-VP16 reporter activation counter-screen. shares compounds with SMARCA2 activ. HEK293 GAL4-VP16 pG5luc reporter, luciferase luminescence; scaled: DMSO wells 0%, SAHA wells 100%. activation, % at 9.1 µM. 3,500 compounds, 41% hits;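 active means activation above the solvent-only control well mean plus 3 SD, averaged across control plates, cut at about 5.2% in these data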
An asterisk follows results filed as active; ? = inconclusive; · = no result given.

SMILES	SMARCA2 activ	NR3A LBD binder	SKN-1 block	NadD block	Vif imaging	esBAF inh	SMARCA2 conf	GAL4-VP16 Luc
Cc1ccc(-c2ccc3c(c2)O[C@H](CN(C)C(=O)Nc2ccc(C(F)(F)F)cc2)[C@@H](C)CN([C@@H](C)CO)S3(=O)=O)cc1	·	·	·	·	·	8	·	·
COc1cc(N)c(Cl)cc1C(=O)OCC(=O)N1c2ccccc2NC(=O)C1(C)C	9.1*	1	-11	-2	-4	6	0	0
COc1ccc(S(=O)(=O)Nc2ccc3c(c2)CC(=O)N([C@H](C)CO)C[C@H](C)[C@H](CN(C)S(=O)(=O)c2ccccc2)O3)cc1	·	·	·	·	·	0	·	·
Cc1ccc(C(=O)c2cnc3cc4c(cc3c2S(=O)(=O)c2ccccc2)OCCO4)cc1	9.5*	-1	3	16	4	118*	0	5.5*
Cc1cc(/C(N)=N/OC(=O)c2ccccc2Cl)no1	8.6*	0	-1	-3	7	·	12*	11*
O=C(CN1C(=O)NC2(CCc3ccccc32)C1=O)NCC(=O)Nc1ccc(F)cc1 (centres undefined)	8.2*	1	7	5	4	-7	-4	2
CCNC(=O)[C@H]1[C@H](CO)[C@H]2Cn3c(ccc(-c4cccc(F)c4)c3=O)[C@H]2N1Cc1nccs1	·	·	·	·	·	-8	·	·
C[C@H]1CN([C@@H](C)CO)C(=O)c2cccc(NC(=O)Nc3ccc(C(F)(F)F)cc3)c2O[C@@H]1CN(C)Cc1ccncc1	·	·	·	·	·	2	·	·
O=[N+]([O-])c1cnc(Sc2ccncn2)s1	12*	2	2	1	-13	·	-15	5.5*
O=C(NCCc1ccccc1)NC1CCCCC1	11*	0	2	-3	·	12	9.0*	7.7*
O=C(Nc1nc(=O)c2ccccc2s1)c1ccc(F)cc1	19*	-1	11	-4	-2	51*	8.1*	8.0*
CO[C@@H]1CN(C)C(=O)c2ccc(NC(=O)Cc3ccccc3)cc2OC[C@@H](C)NC[C@@H]1C	·	·	·	·	·	-4	·	·
O=C(NC(=S)Nc1ccc(N2CCOCC2)cc1)c1cccc(Cl)c1	-1	-1	14	-6	-10	·	·	·
COC(=O)CSc1nc(-c2cccs2)ccc1C#N	11*	-3	10	3	-4	·	13*	8.0*
CC1(C)C2CC=C(/C=N/NC(=S)Nc3cccnc3)C1C2 (centres undefined)	-1	1	2	2	-3	·	·	·
CC(=O)Nc1cc(-c2cccc(C(=O)NCCN(C)C)c2)cn2c(-c3cccc(C(F)(F)F)c3)cnc12	22*	·	-4	-6	22	-85	-15	2
O=C(c1ccccc1F)N1CC[C@H]2[C@H](CO)Nc3ccc(-c4ccc(F)cc4)cc3[C@H]21	·	·	·	·	·	-2	·	·
COc1ccc(N)c2c1C(=O)c1ccccc1C2=O	8.3*	0	77	2	0	·	16*	5
Cc1cccc(NC(=S)NC(=O)/C=C/c2ccco2)c1	0	-3	7	3	12	-3	·	·
COc1ccc(/C=C2/CCc3ccccc3C2=O)cc1CN1CCOCC1	8.0*	-2	13	-2	6	·	4	2
O=C(CC1CC2CCC1C2)NC1CCCCCCC1 (centres undefined)	9.5*	-1	-2	-6	6	60*	5	4
O=C(Cn1cnc2ccccc2c1=O)Nc1ccc2c(c1)OCCO2	8.0*	0	19	3	-21	?	6	12*
COCCNC(=O)C[C@@H]1C[C@@H]2c3cc(NC(=O)Nc4ccccc4F)ccc3O[C@@H]2[C@@H](CO)O1	·	·	·	·	·	0	·	·
Nc1c(Br)cc2oc(-c3ccccc3)nc2c1Br	9.5*	-2	-1	-3	-14	58*	12*	7.2*
O=C(NCc1ccco1)c1noc2c1CCCCC2	10*	-1	7	-6	0	34	4	1
SMILES	SMARCA2 activ	NR3A LBD binder	SKN-1 block	NadD block	Vif imaging	esBAF inh	SMARCA2 conf	GAL4-VP16 Luc
COc1ccc(Cc2nnc(NC(=O)c3ccccc3[N+](=O)[O-])s2)cc1	8.4*	4	5	0	25	·	2	0
C[C@H]1CN([C@@H](C)CO)S(=O)(=O)c2ccc(-c3cccc(F)c3)cc2O[C@@H]1CN(C)C(=O)C1CC1	·	·	·	·	·	-1	·	·
Cc1cc(=O)oc2cc(NC(=O)c3cccc(S(C)(=O)=O)c3)ccc12	5	-1	18	1	-14	?	·	·
COc1ccc(C(c2nnnn2C(C)(C)C)N2CCN(c3nc4ccccc4s3)CC2)cc1 (centres undefined)	9.2*	13*	23	1	-9	-1	-1	1
CCSc1nnc(NC(=O)c2ccccc2)s1	11*	-3	16	-8	-8	·	5	5.5*
C=CCN=C1SCC(=O)N1S(=O)(=O)c1ccc(C)cc1	-7	1	0	-6	-4	5	·	·
O=C(O)c1cc(-c2ccc3ccccc3n2)nc2ccccc12	13*	·	-16	-2	-3	-14	3	7.7*
C[C@@H]1CCCCO[C@@H](CN(C)C(=O)Nc2cccc3ccccc23)[C@@H](C)CN([C@H](C)CO)C(=O)c2cc(NC(=O)Nc3ccc(F)cc3)ccc2O1	·	·	·	·	·	-2	·	·
Cc1ccc(S(=O)(=O)Nc2nc3ccccc3nc2NCc2ccco2)cc1	8.7*	-12	34	6	-5	92*	22*	19*
COc1ccc(S(=O)(=O)N2CCOCC2)cc1NC(=O)CCNC(=O)c1ccc(Cl)cc1	8.1*	-1	-6	0	0	4	-2	-1
Cc1nnc(Sc2cc(NCCCO)c([N+](=O)[O-])c3nonc23)s1	10*	-4	8	-4	2	·	-14	1
Cc1onc(-c2ccccc2Cl)c1C(=O)NC(=S)Nc1ccc(C(C)(C)C)cc1	11*	1	-6	1	-1	·	3	-1
c1ccc2oc(C3=NNC(=NC4CC4)SC3)cc2c1	9.5*	2	5	8	0	·	0	6.5*
O=C(C[C@@H]1CC[C@@H]2[C@H](COC[C@H](O)CN2Cc2cc(F)cc(F)c2)O1)NC1CCC1	·	·	·	·	·	1	·	·
CCOC(=O)C(C)Sc1nnc(-c2c[nH]c3ccccc23)n1C (centres undefined)	0	-1	-8	0	-3	2	·	·
Cc1nc(NCCC(C)C)c2nnn(Cc3ccccc3)c2n1	-4	1	3	6	-4	4	·	·
Cc1cccc(-c2nsc(SCC(=O)Nc3ccc4c(c3)OCO4)n2)c1	9.7*	6	6	-7	-1	·	2	1
COc1ccc(C(=O)Nc2ccnn2C2CCN(C(=O)c3cnsn3)CC2)cc1	8.9*	-1	-13	-1	-12	12	-1	0
O=C(COc1ccccc1Br)NCc1ccco1	13*	0	4	1	2	19	0	3
